According to PubChem BioAssay AID2551 (National Center for Advancing Translational Sciences (NCATS), 2010):
The whole screen tested about 310,000 compounds, of which about 17,000 (5.5%) were called active. About 11% were inconclusive and are not listed. The list comes from a sample in which actives are over-represented; it also holds similar structures and randomly drawn compounds. Where a call stands in place of a potency, no number is given. A number with no mark means an inactive call. Calls come from the whole dose curve; as a rule, active = well fitted inhibition curve with a large enough effect; inconclusive = small, poorly fitted or top-dose-only effect, or effect the other way; inactive = no such curve, though single readings can be large or run the other way.
Note: nearly all actives have a fitted effect of over 60% in size.
Potency is the fitted concentration of half-maximal effect.

The compounds below were run against Nuclear receptor ROR-gamma (Mus musculus) (UniProt P51450) (assay: qHTS for inhibitors of ROR gamma transcriptional activity). Settings: Drosophila S2 Gal4-RORgamma UAS-luciferase reporter, 20 h; series mostly up to 53.6 µM.
Nuclear receptor ROR-gamma (Mus musculus), sequence (P51450 whole entry, looked up, the tested form may be a part): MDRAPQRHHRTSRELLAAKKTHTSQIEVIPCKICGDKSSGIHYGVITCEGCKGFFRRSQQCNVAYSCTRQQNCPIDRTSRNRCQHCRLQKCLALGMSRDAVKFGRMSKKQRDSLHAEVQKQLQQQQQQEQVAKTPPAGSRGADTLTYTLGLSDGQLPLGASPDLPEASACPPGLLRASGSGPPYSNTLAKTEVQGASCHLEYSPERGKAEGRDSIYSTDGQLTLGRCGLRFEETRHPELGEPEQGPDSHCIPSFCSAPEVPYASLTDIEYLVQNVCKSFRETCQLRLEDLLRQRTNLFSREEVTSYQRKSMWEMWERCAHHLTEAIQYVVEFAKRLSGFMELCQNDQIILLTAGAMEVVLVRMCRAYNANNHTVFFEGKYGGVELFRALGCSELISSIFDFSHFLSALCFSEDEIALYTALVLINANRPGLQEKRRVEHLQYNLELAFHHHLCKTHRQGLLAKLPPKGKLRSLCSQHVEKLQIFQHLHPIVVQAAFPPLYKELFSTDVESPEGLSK
Summary of the method: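 Using a luciferase readout, inhibitors were identified by reduced reporter activity in Drosophila cells coexpressing a copper-inducible Gal4–ROR gamma fusion and UAS-driven Photinus luciferase, incubated 20 hr after 700 uM copper sulfate.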
`CN(C(=O)c1ccno1)c1nnc(-c2cccnc2)s1` was tested, and the Potency was “inactive”.
`Cc1cc(-c2nnc(SCC(=O)Nc3ccc(S(N)(=O)=O)cc3)n2N)n[nH]1` was tested, and the Potency was “inactive”.
`O=c1c(-c2ccccc2Cl)c[nH]n1-c1ccccc1` was tested, and the Potency was “inactive”.
`COc1ccc(OC)c(-c2csc(-c3cccs3)n2)c1` was tested, and the Potency was “inactive”.
With `c1ccc(-c2cn3c(n2)CCc2ccc4cccnc4c2-3)cc1` the Potency was 3.55 µM (active).
With `COC(=O)CN1C(=O)[C@H]2[C@@H](/C=C/c3ccccc3)N3C(=O)CN(Cc4ccccc4)C(=O)[C@@]3(Cc3ccccc3)[C@H]2C1=O` the Potency was “inactive”.
For `COC(=O)c1ccc(NC(=S)Nc2cccc(C)n2)cc1`, the Potency was 2 µM (active).
For `Brc1ccc2nc(N3CCCC3)sc2c1`, the Potency was “inactive”.
In the case of `COCCn1cnc2c1c(=O)n(CC(=O)NN)c(=O)n2Cc1ccccc1`, the Potency is reported as “inactive”.
For `CC(C)c1cc(C(=O)N/N=C/C(Br)=C/c2ccccc2)n[nH]1`, the Potency was “inactive”.
In the case of `CCn1c(-c2ccncc2)n[nH]c1=S`, the Potency is reported as 5.01 µM (active).
`O=C(NC1CC1)c1cccc(Br)c1` was tested, and the Potency was “inactive”.
In the case of `C/C(=N/NC(=O)c1ccncc1)c1ccc2c(c1)OCO2`, the Potency is reported as “inactive”.
For `O=C(NCc1ccco1)C(c1ccncc1)N(C(=O)Cn1nnc2ccccc21)c1ccccc1` (centres undefined), the Potency was “inactive”.
For `CCOC(=O)C1=C(C)NC(SC)=NC1c1ccccc1` (centres undefined), the Potency was “inactive”.
For `Cc1cc(C)cc(C(=O)OCC(=O)NCCNC(=O)COC(=O)c2cc(C)cc(C)c2)c1`, the Potency was 0.0708 µM (active).
`COCCNC(=S)Nc1cc(S(=O)(=O)N2CCOCC2)ccc1N1CCCCC1` was tested, and the Potency was 0.891 µM (active).
For `Cc1onc(-c2ccccc2)c1C(=O)NNC(=S)NC(=O)c1ccc(F)cc1`, the Potency was 3.98 µM (active).
For `Cc1cc(C)nc(NS(=O)(=O)c2ccc(N3C(=O)C4CCCCC4C3=O)cc2)n1` (centres undefined), the Potency was “inactive”.
With `O=C(Cc1ccc(Br)cc1)NCCN1CCOCC1` the Potency was “inactive”.
In the case of `CCCCn1c(CCCNC(=O)CC)nc2ccccc21`, the Potency is reported as “inactive”.
For `Cc1nnc(SCC(N)=O)n1CC1CCCO1` (centres undefined), the Potency was “inactive”.
With `O=C(CNC(=O)C1COc2ccccc2O1)N/N=C/c1cc(Br)c(O)c(Br)c1` (centres undefined) the Potency was “inactive”.
With `Cc1cc2oc(=O)cc(CN(C)Cc3ccc(OC(F)F)cc3)c2cc1Cl` the Potency was “inactive”.
In the case of `COc1cnc(-c2ccccn2)nc1Oc1ccc(C(C)(C)C)cc1`, the Potency is reported as 5.62 µM (active).
For `Cc1nc2ccccc2n1CC(=O)N/N=C/c1cccs1`, the Potency was “inactive”.
In the case of `Cn1c(-c2sccc2OCc2cccc(C(F)(F)F)c2)n[nH]c1=S`, the Potency is reported as 4.47 µM (active).
`Cc1cccc(NC(=O)c2nc[nH]c2C(=O)NCC(=O)OCc2ccccc2)c1` was tested, and the Potency was 12.6 µM (active).
`CC1C(=O)N(Cc2ccccc2)c2ccccc2N1C(=O)c1ccccc1` (centres undefined) was tested, and the Potency was “inactive”.
For `CC(C)(C)n1nnnc1C(c1ccc(Cl)cc1)N1CCSCC1` (centres undefined), the Potency was “inactive”.
`COc1cccc(Cn2c(=O)c(C)nc3cnc(Oc4ccccc4)nc32)c1` was tested, and the Potency was “inactive”.
In the case of `CCn1nc(NC(=O)c2ccco2)c2cc3ccc(C)cc3nc21`, the Potency is reported as “inactive”.
`CCOc1ccc(NC(=O)c2ccc(NC(=O)C3CCCO3)cc2)cc1` (centres undefined) was tested, and the Potency was “inactive”.
`C/C(=N\NC(=O)CCn1nc(C)cc1C)C(C)(C)C` was tested, and the Potency was 11.2 µM (active).
With `C/C(=N\NC(=O)CNc1cccc2ccccc12)c1ccc(Br)s1` the Potency was “inactive”.
With `CC(=O)Nc1ccc(S(=O)(=O)Oc2ccc(Br)cc2C(=S)N2CCOCC2)cc1` the Potency was “inactive”.
In the case of `CC(=O)c1cccc(NC(=S)N2CCN(S(C)(=O)=O)CC2)c1`, the Potency is reported as “inactive”.
In the case of `Cc1ccc(CN(CC(=O)NC2CCCCC2)C(=O)c2csnn2)cc1`, the Potency is reported as “inactive”.
`CCC1=C/C(=C\c2ccc3c(c2)OCO3)C(=O)S1` was tested, and the Potency was “inactive”.
For `Cc1cccc(C)c1NC(=O)CS(=O)CC(=O)N1CCN(c2ccccc2)CC1` (centres undefined), the Potency was “inactive”.
In the case of `COc1ccccc1OCC(O)CN1CCOCC1` (centres undefined), the Potency is reported as “inactive”.
For `CCOc1ccc2c(c1)c(=O)c(S(=O)(=O)c1ccc(C)cc1)cn2CC`, the Potency was “inactive”.
In the case of `CCCOc1cccc(C(=O)Nc2ccccc2C(=O)N2CCN(C)CC2)c1`, the Potency is reported as “inactive”.
With `O=C(/C=C/c1ccco1)Nc1cccc(-c2nc3ccccc3[nH]2)c1` the Potency was “inactive”.
With `CCn1c(=N)n(CC(=O)c2cccc(OC)c2)c2ccccc21` the Potency was 6.31 µM (active).
With `C=C(C)CNC(=S)N/N=C/c1ccccc1OCC(=O)O` the Potency was 10 µM (active).
For `Cc1ccc(CN2CCN(c3ncccn3)CC2)c(C)c1`, the Potency was “inactive”.
With `C=CCOc1ccc(/C=N/n2cncn2)cc1OC` the Potency was “inactive”.
For `COC(=O)c1c(C)[nH]c(C(=O)/C=C/c2ccc(Cl)cc2)c1C`, the Potency was 0.282 µM (active).
`O=C(CCNc1n[nH]c(=O)[nH]c1=O)N/N=C\c1ccc(Br)cc1` was tested, and the Potency was “inactive”.
For `COCCOC1CCN(C(=O)c2ccc(OC)c(OC3CCN(C(C)C)CC3)c2)CC1`, the Potency was “inactive”.
With `Cc1cccc(C(=O)N2CCCC(Nc3ccc(C(C)C)cc3)C2)n1` (centres undefined) the Potency was “inactive”.
With `COc1ccc(/C=N/NC(=O)c2ccc3c(c2)OCCO3)c(OC)c1` the Potency was “inactive”.
With `Cc1cccc(NC(=O)COC(=O)CCc2ccccc2)c1C` the activity change, negative = inhibition was -18.4% [at 1.91 µM].
In the case of `CCOC(=O)c1ccc(N2C(=O)CC(Sc3nc(O)c(CC)c(=O)[nH]3)C2=O)cc1` (centres undefined), the Potency is reported as “inactive”.
For `CC(C)n1c(O)c(N=Nc2ccccn2)c2ccccc21`, the Potency was 8.91 µM (active).
For `COc1cccc(/C=C2/SC(=S)N(CC(=O)NC3C=CS(=O)(=O)C3)C2=O)c1` (centres undefined), the Potency was “inactive”.
`CN1CCN(C(=O)CCc2nc(-c3ccc(Cl)cc3)no2)CC1` was tested, and the Potency was “inactive”.
For `O=C(CSc1n[nH]c(=O)n1-c1ccccc1)Nc1ccccc1C(F)(F)F`, the Potency was “inactive”.
In the case of `Cc1c(NC(=O)CSc2cccc3cccnc23)c(=O)n(-c2ccccc2)n1C`, the Potency is reported as 7.94 µM (active).
With `Cc1ccccc1Nc1nnc(C)c(=O)[nH]1` the Potency was “inactive”.
For `COc1cccc(CNC(=O)C2CCCN(c3ncnc4c3nc3n4CCCCC3)C2)c1` (centres undefined), the Potency was “inactive”.
`CCN(CC(=O)N1CCCC1)S(=O)(=O)c1ccc(F)cc1` was tested, and the Potency was “inactive”.
`COc1ccc(C)cc1NC(=O)NCCCCc1ccccc1` was tested, and the Potency was “inactive”.
`COCCNC(=O)C1CCN(C(=O)C2CC(=O)N(c3ccc(C)cc3)C2)CC1` (centres undefined) was tested, and the Potency was “inactive”.
`C=CCN1C(=O)C2(OCCCO2)c2cccc(Cl)c21` was tested, and the Potency was “inactive”.
With `Cc1cccc(NC(=O)CCN2CC(C)CC(C)C2)c1` (centres undefined) the Potency was “inactive”.
For `COc1ccccc1NC(=O)C(C)OC(=O)CC1CCCC1` (centres undefined), the Potency was “inactive”.
With `Cc1sc2ncn(CC(=O)NCCCC(=O)N3CCN(c4ccccc4F)CC3)c(=O)c2c1C` the Potency was “inactive”.
In the case of `O=C(c1c(F)cccc1F)N1CCN(c2ncc(Br)cn2)CC1`, the Potency is reported as “inactive”.
With `CC(=O)NC(=S)Nc1ccc(NC(=O)c2cccnc2)cc1` the Potency was “inactive”.
`O=C(Cn1nnc(-c2ccccc2)n1)N/N=C/c1ccc(-c2ccc(Cl)cc2)o1` was tested, and the Potency was 7.08 µM (active).
With `CC(C)(C)NC(=O)C(c1ccc(Cl)cc1)N(CCO)C(=O)c1snc(C(N)=O)c1N` (centres undefined) the Potency was “inactive”.
With `S=C(Nc1ccc(Br)cc1Cl)NC1CCN(Cc2ccccc2)CC1` the Potency was 10 µM (active).
With `Cc1ccc(C(=O)NC2CCN(C(=O)Nc3ccc(F)cc3)CC2)cc1` the Potency was “inactive”.
In the case of `O=C(CN1CCN(c2ccc(F)cc2)CC1)Nc1cccc(C(F)(F)F)c1`, the Potency is reported as “inactive”.
`COC(=O)[C@@H]1CC(O)CN1C(=O)C12CC3CC(CC(C3)C1)C2` (some centres undefined) was tested, and the Potency was “inactive”.
`COc1ccc(-c2noc(CNC(=O)C(C)Oc3ccccc3)n2)cc1` (centres undefined) was tested, and the Potency was “inactive”.
`O=C(Nc1nnc(C2CC2)s1)c1ccccn1` was tested, and the Potency was 1.12 µM (active).
`Cc1nc2ccc(C(=O)N(C)CC3CCCN(CCc4ccc(Cl)cc4)C3)cc2[nH]1` (centres undefined) was tested, and the Potency was “inactive”.
In the case of `COc1ccc(/C=N/Nc2nc3ccccc3c(=O)[nH]2)cc1`, the Potency is reported as 11.2 µM (active).
`COc1ccc(OC)c(C(=O)CSc2nnc(-c3cccs3)o2)c1` was tested, and the Potency was 7.08 µM (active).
For `Cc1nc2ccccc2n1CC(=O)N/N=C/c1cccnc1`, the Potency was “inactive”.
For `Cc1cnc(CN(C)C(=O)C2CCC(=O)N(CCc3cccc(F)c3)C2)[nH]1` (centres undefined), the Potency was “inactive”.
With `O=C(CCc1n[nH]c(=O)[nH]c1=O)N/N=C/c1ccc(Br)o1` the Potency was “inactive”.
`COc1ccc(C=Nc2cccc3ncccc23)cc1` was tested, and the Potency was “inactive”.
For `COc1cc(NC(=O)C2CC(c3ccccc3O)=NO2)c(OC)cc1Cl` (centres undefined), the Potency was “inactive”.
`COc1ccc(-c2nnc(NC(=O)CS(=O)(=O)c3ccc(Cl)cc3)o2)c(OC)c1` was tested, and the Potency was 17.8 µM (active).
`CCOc1cc(NC(=O)c2ccccn2)c(OCC)cc1NC(=O)c1ccc(OC)cc1` was tested, and the Potency was “inactive”.
With `COCCN(C(=S)Nc1cccc(Cl)c1C)C(C)c1ccco1` (centres undefined) the Potency was 7.94 µM (active).
`O=C(NC1CCCCCCC1)c1cccs1` was tested, and the Potency was “inactive”.
`COc1ccc(CNC(=O)C2CCN(C(=O)c3ccccc3)CC2)cc1` was tested, and the Potency was “inactive”.
`CC1=C(C(=O)OC(C)(C)C)C(c2ccc(Br)cc2)NC(=O)N1CCCC(=O)O` (centres undefined) was tested, and the Potency was “inactive”.
With `COc1ccc(CNC(=O)[C@H](Cc2c[nH]c3ccccc23)NC(C)=O)cc1OC` the Potency was “inactive”.
In the case of `O=C(c1ccccc1)c1ccc(C(=O)N2CCN(c3ccccc3)CC2)cc1`, the Potency is reported as “inactive”.
In the case of `COc1ccc(C2CC(c3cccs3)=NN2C(=O)CCC(=O)O)cc1OC` (centres undefined), the Potency is reported as “inactive”.
With `O=C(NCCCn1ccnc1)c1cc(Br)c(Br)s1` the Potency was “inactive”.
With `O=C(CSCc1ccccc1Cl)NNC(=O)c1ccccc1` the Potency was “inactive”.
For `Cc1ccc(C(=O)N2CCC(n3nccc3NC(=O)Nc3cccc(F)c3)CC2)cn1`, the Potency was “inactive”.
`COc1ccc(C2(O)C(=O)Nc3ccccc32)cc1` (centres undefined) was tested, and the Potency was “inactive”.
With `O=C(Cn1nc(C(=O)O)c2ccccc2c1=O)Nc1ccc(F)cc1` the Potency was “inactive”.
For `CN(C)C(=O)c1ccc(NC(=O)c2ccccc2-c2ccccc2)cc1`, the Potency was “inactive”.
For `COC(=O)C1=C(C)OC(N)=C(C#N)C1c1cc(OC)ccc1OC` (centres undefined), the Potency was “inactive”.
`COc1cccc(C(=O)Nc2ccc(N3CCCC3)cc2)c1` was tested, and the Potency was “inactive”.
`C#CCOc1ccccc1/C=C1/C(=O)ON=C1C` was tested, and the Potency was “inactive”.
In the case of `CCCCCCCCn1c2c(c(=N)c3c1CCC3)CCCC2`, the Potency is reported as 0.708 µM (active).
With `COc1cc(/C=C/CO)cc(OC)c1O[C@@H]1O[C@H](CO)[C@@H](O)[C@H](O)[C@H]1O` the Potency was “inactive”.
For `COc1cc(C(=O)OCC(=O)NC(C)CCc2ccccc2)cc(OC)c1OC` (centres undefined), the Potency was “inactive”.
`Fc1ccc(COc2ccc(-c3nnco3)cc2)cc1` was tested, and the Potency was “inactive”.
